Out of some 310,000 compounds screened, about 14,000 (4.5%) showed an effect of 50% or more. Effects have a minus sign here. This is one part of a sample in which strong results are shown more often than they occur.
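Also: peak tail current of the secondary pulse compared with the same well before compound.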

Chain of human ether-à-go-go-related gene (hERG) potassium channel (Q12809 whole entry, looked up): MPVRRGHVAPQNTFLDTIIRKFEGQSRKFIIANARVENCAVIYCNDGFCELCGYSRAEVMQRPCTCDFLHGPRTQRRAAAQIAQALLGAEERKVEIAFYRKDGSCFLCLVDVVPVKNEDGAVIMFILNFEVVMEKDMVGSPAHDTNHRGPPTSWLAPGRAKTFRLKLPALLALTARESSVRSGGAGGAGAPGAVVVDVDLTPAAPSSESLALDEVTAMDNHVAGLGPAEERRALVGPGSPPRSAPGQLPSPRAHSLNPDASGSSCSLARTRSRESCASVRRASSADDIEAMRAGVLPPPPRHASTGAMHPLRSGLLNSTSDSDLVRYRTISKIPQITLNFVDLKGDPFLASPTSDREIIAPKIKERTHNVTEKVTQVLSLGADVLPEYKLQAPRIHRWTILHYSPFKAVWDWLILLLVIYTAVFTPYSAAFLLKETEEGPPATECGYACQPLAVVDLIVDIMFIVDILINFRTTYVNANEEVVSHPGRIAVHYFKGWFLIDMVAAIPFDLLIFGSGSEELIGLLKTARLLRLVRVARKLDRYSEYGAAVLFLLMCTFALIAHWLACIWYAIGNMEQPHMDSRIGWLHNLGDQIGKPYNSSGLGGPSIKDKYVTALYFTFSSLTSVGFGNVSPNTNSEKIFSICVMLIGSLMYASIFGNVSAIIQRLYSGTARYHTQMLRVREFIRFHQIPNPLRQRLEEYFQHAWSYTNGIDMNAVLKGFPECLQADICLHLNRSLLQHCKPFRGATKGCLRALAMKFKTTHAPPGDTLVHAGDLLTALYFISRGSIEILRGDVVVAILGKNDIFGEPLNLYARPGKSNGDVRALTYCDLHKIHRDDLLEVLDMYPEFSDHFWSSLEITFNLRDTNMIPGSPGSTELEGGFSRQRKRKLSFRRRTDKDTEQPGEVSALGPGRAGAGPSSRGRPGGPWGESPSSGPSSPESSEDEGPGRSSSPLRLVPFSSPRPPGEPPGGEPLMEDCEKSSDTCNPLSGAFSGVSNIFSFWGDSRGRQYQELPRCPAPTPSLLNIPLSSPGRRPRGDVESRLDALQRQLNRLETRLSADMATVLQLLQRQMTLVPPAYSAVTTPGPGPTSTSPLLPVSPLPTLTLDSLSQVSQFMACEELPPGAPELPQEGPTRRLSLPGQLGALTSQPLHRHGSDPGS

This experiment has as its target human ether-à-go-go-related gene (hERG) potassium channel (human, UniProt Q12809). The experiment in a line: primary screen, population patch clamp on CHO cells stably expressing hERG; higher = less effect of the substance.
Take `CCOc1cc(C)c(S(=O)(=O)N2CCCC2)cc1C`: the “hERG current change (%, negative = inhibition) at 10uM” value is recorded as -14.6%.
The result for `Cc1cc(C)nc(NS(=O)(=O)c2ccc(NC(=O)c3ccc4c(c3)OCO4)cc2)n1` reads -0.197%; that for `Cc1ccc(CNC(=O)/C=C/C(=O)O)cc1`, -15.4%; that for `CCCCNC(=O)c1cc2ccccc2s1`, 10.8%.
On to `CCCS(=O)(=O)N1CCCC(C(=O)NC(C)c2ccc3c(c2)OCCO3)C1` (centres unmarked), for which the “hERG current change (%, negative = inhibition) at 10uM” value is listed as 9.55%.
The result for `NC(=O)Cn1cc(C(=O)c2cccs2)c2ccccc21` reads -2.95%; that for `CC(=O)n1cc([C@H]2C=C(C(=O)NCc3ccccc3)O[C@@H](OCc3ccc(CO)cc3)C2)c2ccccc21`, 15.6%.
The result for `O=C1OCCC1Sc1nc2ccccc2c(=O)n1-c1ccc(F)cc1` (centres unmarked) reads 8.7%.
The result for `CO/N=C/c1ccc(N2CCCC2)c([N+](=O)[O-])c1` reads -1.34%; that for `COc1ccc(NC(=O)CN(C)C(=O)c2ccc(NS(=O)(=O)c3ccc(C)c([N+](=O)[O-])c3)cc2)cc1`, -2.55%; that for `Cc1ccc(C2CC(c3ccccc3C)n3nc(N)nc3N2)cc1` (centres unmarked), -14.6%.
Take `O=C(O)C(=O)O.c1ccc(-c2ccccc2OCCCN2CCOCC2)cc1`: the “hERG current change (%, negative = inhibition) at 10uM” value was found to be -37.1%.
The result for `CCN(CC)C(=O)C1CCN(Cc2ccc(Br)cc2)CC1.O=C(O)C(=O)O` reads -51.4%; that for `N#CC(C#N)C(c1ccsc1)c1c(-c2ccccc2)[nH][nH]c1=O` (centres unmarked), -3.36%.
The result for `COc1ccc(C(CCNCc2ccccc2)c2ccc(F)cc2)cc1` (centres unmarked) reads -66.7%; that for `NS(=O)(=O)c1ccc(N2C(=O)C(=O)/C(=C(/O)c3ccccc3)C2c2ccc(Cl)cc2)cc1` (centres unmarked), 18.1%; that for `Cn1c(N2CCC(C(N)=O)CC2)nc2c1c(=O)n(Cc1ccc(Cl)cc1)c(=O)n2C`, -58.5%.
The result for `Cc1ccc(C)c(-n2cc(CN3CCCN(C=O)CC3)c(-c3ccccc3)n2)c1` reads -31.9%; that for `O=C1NC(=O)C(CCc2ccncc2)(CCc2ccncc2)C(=O)N1CCc1ccc(F)cc1`, -68.5%.
With `N#Cc1ccccc1Sc1ccccc1C(=O)Nc1ccccc1`, the “hERG current change (%, negative = inhibition) at 10uM” value was determined as 0.339%.
The result for `COCCNC(=O)Nc1ccc2nc(-c3ccco3)c(-c3ccco3)nc2c1` reads 4.08%.
The result for `CCC1CCCCN1CCCNC(=O)c1ccc(CS(=O)(=O)c2ccccc2OC)o1` (centres unmarked) reads 6.46%; that for `Cc1ccc(Nc2ccc3nonc3c2[N+](=O)[O-])cc1`, 2.88%.
The result for `CCOC(=O)[C@H]1[C@H]2COc3ccc(C)cc3[C@@H]2N2C(=O)CN(Cc3ccc(C)cc3)C(=O)[C@@]12C` reads 4.36%.
With `CC(=O)c1cccc(NC(=O)CCn2c(=S)oc3ccccc32)c1`, the “hERG current change (%, negative = inhibition) at 10uM” value came to 9.8%.
The result for `Cc1cc(Cl)ccc1NC(=O)CN1C(=O)C(=O)N(C2CCCC2)C1=O` reads -5%; that for `Cc1ccc2c(c1)/C(=C/c1ccc(F)cc1)C(=O)N2`, 10.5%; that for `COc1cc(/C=C(\C#N)C(=O)Nc2cccc(C(=O)O)c2)ccc1OCc1ccc(F)cc1`, 22.6%.
The result for `COCCNC(=O)/C(C#N)=C/c1cc(C)n(C2CCCCC2)c1C` reads -0.875%; that for `COc1ccc2nc(C)cc(Nc3ccc(C(=O)O)cc3)c2c1`, 39.5%; that for `CCCNCC1C(Oc2ccc(Cl)cc2)C(=O)N1c1ccccc1C` (centres unmarked), -48.6%.
The result for `Cc1cccc(NC2=NC(C)(C)N=C(N)N2)c1C` reads 16.5%; that for `CC(=O)n1cc([C@@H]2C=C(C(=O)O)O[C@H](OCc3ccc(CO)cc3)C2)c2ccccc21`, 0.587%.
For `CCCn1c(NCc2ccc(C)o2)nc2ccccc21`, the “hERG current change (%, negative = inhibition) at 10uM” value came to -24.1%.
The result for `O=C(NC(Cc1ccccc1)C(=O)O)/C(=C\c1ccc(F)cc1)NC(=O)c1ccccc1` (centres unmarked) reads 11.1%; that for `O=C(NC1CCCCCC1)C1c2ccccc2C(=O)N1Cc1cccnc1` (centres unmarked), -3.16%.
The result for `C=CCOc1ccc(C(=O)n2cc(C(=O)OC)c3ccccc32)cc1` reads 9.62%; that for `COc1cccc(NC(=O)[C@H](NC(=O)[C@@H]2Cc3ccccc3CN2)c2ccccc2)c1`, -76.4%; that for `CC1CC(C)CN(C(=O)c2ccc(-c3ccc([N+](=O)[O-])cc3)o2)C1` (centres unmarked), -69.1%.
The result for `Clc1ccc(SCCOCCN2CCCCCC2)cc1.O=C(O)C(=O)O` reads -73.3%.
Turning to `CCOc1cc(CN2CCN(c3cccc(C(F)(F)F)c3)CC2)ccc1OC`, the “hERG current change (%, negative = inhibition) at 10uM” value is -16.6%.
The result for `CCOc1ccc(N(CC(=O)NCC2CCCO2)S(=O)(=O)c2ccc(C)cc2)cc1` (centres unmarked) reads -10.3%.
The result for `O=C(NCC(c1cccs1)N1CCOCC1)c1ccccc1NS(=O)(=O)c1ccc(Br)cc1` (centres unmarked) reads -38.4%.
The result for `COc1ccc(C2/C=C\CN(CC3CC3)CC(=O)N2Cc2ccc(F)cc2)cc1` (centres unmarked) reads -21%.
For `O=C(NCCc1cccc(C(F)(F)F)c1)C1CCC(=O)N(C2CC2)C1` (centres unmarked), the “hERG current change (%, negative = inhibition) at 10uM” value is listed as 3.12%.
The result for `CC(C)N1CCN(CCCc2ccccc2)CC1CCO` (centres unmarked) reads -4.39%; that for `Cc1ccc(NC(=O)CN(C)C(=O)CCC(=O)c2cccs2)cc1`, -16.2%.
In the case of `Cc1cc(-n2c(C)cc(C(=O)COc3ccccc3[N+](=O)[O-])c2C)no1`, the “hERG current change (%, negative = inhibition) at 10uM” value is -4.91%.
Consider `N#Cc1cccc(C(c2nnnn2C2CCCC2)N2CCC(Cc3ccccc3)CC2)c1` (centres unmarked), for which the “hERG current change (%, negative = inhibition) at 10uM” value was 8.5%.
The result for `Cc1ccc(C(=O)N2CCN(c3ccccn3)CC2)cc1Cl` reads -3.65%; that for `COc1ccc(C(CC(=O)Nc2ccc(F)cc2)c2ccccc2)cc1` (centres unmarked), 9.13%.
The result for `CCOCCCNC(=O)c1cc(-c2ccc(Br)s2)nc2ccccc12` reads 15%.
Turning to `Cc1onc(-c2ccccc2Cl)c1C(=O)Nc1cccc(-c2cn3cccnc3n2)c1`, the “hERG current change (%, negative = inhibition) at 10uM” value was -24.8%.
The result for `CCCn1nnnc1SCC(=O)Nc1sc(C)c(C)c1C#N` reads 0.801%.
The result for `CNC(=O)c1cc2c(=O)n3cccc(C)c3nc2n(C(C)C)c1=N` reads -77.3%.
The result for `O=C(CSc1nnc(-c2ccncc2)n1Cc1ccco1)Nc1nccs1` reads -27%; that for `CCOc1ccccc1NC(=O)N1CCC(c2nc3ccc(C)cc3[nH]2)CC1`, -55.5%; that for `CN(CC(=O)NC1CCN(Cc2ccccc2)CC1)S(=O)(=O)c1ccc(Cl)cc1`, -40.2%.
Regarding `O=C(c1ccc(COc2ccc(Cl)cc2)o1)N1CCN(Cc2ccc3c(c2)OCO3)CC1`, the “hERG current change (%, negative = inhibition) at 10uM” value worked out at -12.7%.
The result for `COc1ccc(-c2cc(C)no2)cc1S(=O)(=O)N1CCCCC1` reads 2.3%; that for `Cn1c(SCC(=O)Nc2ccccc2C(F)(F)F)nc2c(c1=O)SCC2`, -57%; that for `CC(=O)OCc1cc2cccc(C)c2[nH]c1=O`, -9.76%.
The result for `CCc1nccn1CCC(=O)N1CCc2c([nH]c3ccccc23)C1CC(C)C` (centres unmarked) reads -53.9%; that for `COc1ccc(Cl)cc1S(=O)(=O)N1CCCC(C(=O)N2CCCC2)C1` (centres unmarked), -5.2%; that for `Cc1nc2cc(-c3cccc(F)c3)nn2c(C)c1CCC(=O)N1CCN(c2ccccn2)CC1`, -13.1%.
The result for `Cc1ccc(CNC(=O)C2C3C=CC(C3)C2C(=O)O)cc1` (centres unmarked) reads -3.26%.
As to `Brc1ccc(-c2cn3c(n2)CCc2ccc4cccnc4c2-3)cc1`, the “hERG current change (%, negative = inhibition) at 10uM” value is 12.5%.
As to `OCCCNc1nnc(-c2ccccc2)c2ccccc12`, the “hERG current change (%, negative = inhibition) at 10uM” value was 2.95%.
The result for `O=[N+]([O-])c1ccccc1S(=O)(=O)N1CCN(C2CCCC2)CC1` reads 0.58%; that for `COc1ccc2c(c1)nc(SCC(=O)C(C)(C)C)n2C`, -2.82%; that for `N#CC1(NC(=O)CN2C(=O)c3ccc([N+](=O)[O-])cc3C2=O)CCCCC1`, 4.83%.
For `CCCn1c(N2CCN(S(=O)(=O)Cc3ccccc3)CC2)nc2ccccc21`, the “hERG current change (%, negative = inhibition) at 10uM” value is listed as 4.46%.
The result for `COc1cccc(-c2nc(CS(=O)(=O)CC(=O)NCCCN3CCN(C)CC3)c(C)o2)c1` reads 3.5%; that for `CC1CC(C)CN(CCCNC(=O)c2ccc(CS(=O)(=O)Cc3cccc(Cl)c3)o2)C1` (centres unmarked), -69.1%; that for `CCOC(=O)C1(CCCc2ccccc2)CCN(Cc2cn(CC)nc2C)CC1`, -74.1%.
In the case of `CCn1c(=O)c(C(=O)NCc2cccnc2)c(O)c2ccccc21`, the “hERG current change (%, negative = inhibition) at 10uM” value was -56.4%.
The result for `COC(=O)c1ccc(COc2ccc3ccc(=O)oc3c2)o1` reads 8.66%.
The result for `Cc1ccc(NC(=O)COC(=O)C2CC3C=CC2C3)cc1S(=O)(=O)N1CCCCC1` (centres unmarked) reads -7.32%.
The result for `CSc1ccc(CN2CCC(N3CC(C)OC(C)C3)CC2)cc1.O=C(O)C(=O)O` (centres unmarked) reads -20.5%.
For the compound `CN1CCc2c(sc(NC(=O)c3ccc4ccccc4c3)c2C(N)=O)C1.Cl`, the “hERG current change (%, negative = inhibition) at 10uM” value is recorded as -5.05%.
The result for `O=c1cc(-c2ccccc2)nc(N2CCCCC2)[nH]1` reads -13.7%; that for `Cc1nnc(SCC(=O)OC2CC(C)CCC2C(C)C)[nH]c1=O` (centres unmarked), 11.1%.
With `O=C(CN1CCN(C(=O)c2ccco2)CC1)Nc1cc(Cl)ccc1Cl`, the “hERG current change (%, negative = inhibition) at 10uM” value is recorded as -60.1%.
The result for `COc1ccc(Nc2ncnc3ccc(C)cc23)cc1` reads -3.17%; that for `O=C(Nc1cc(S(=O)(=O)N2CCCCC2)ccc1Oc1ccccc1)C1=COCCO1`, -10.6%; that for `NS(=O)(=O)c1ccc(CCNc2nc3c(-c4cccc(F)c4)nnn3c3ccccc23)cc1`, 21.5%.
The result for `Cc1csc(NC(=O)c2cccnc2)n1` reads 13.5%.
The result for `CCOC(=O)C1(CCCc2ccccc2)CCN(C(=O)Cn2nc(C)nc2C)CC1` reads -24.6%; that for `Cc1cccn2c(=O)c3cc(C(=O)NC4CCCC4)sc3nc12`, -22.8%.

The values above are taken from paper PMC4336329 (PLoS ONE, 2015).
